The list is not random: actives were taken first. Their share in the collection is about 11%.
ALDH1A1 block – inhibitors of human aldehyde dehydrogenase 1A1 | Purified ALDH1A1, NADH fluorescence, propionaldehyde substrate | 7.3% of 220,000 active | Potency, µM (doses to about 75.3 µM), hits mostly inhibitors | P00352
IMPase inh – membrane-permeable compound that blocks inositol monophosphatase; P97697; CHO-M1 cells, IP1 accumulation, HTRF TR-FRET ratio; inhibition (IP1 accumulation), % at 46.1 µM; 120,000 tested, under 10 active; AID 901; active = well fitted curve in the direction sought with a large enough effect in the signal ratio, not every such curve was filed as active; inconclusive = small, poorly fitted or top-dose-only effect, or a change in a side signal; inactive = no such curve, though single readings can be large or run the other way; the % refers to the signal ratio;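 also: cells stimulated with carbachol in lithium chloride buffer; higher means more IMPase inhibition seen as more IP1 and lower FRET ratio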
Target sequence (P97697 whole entry, looked up): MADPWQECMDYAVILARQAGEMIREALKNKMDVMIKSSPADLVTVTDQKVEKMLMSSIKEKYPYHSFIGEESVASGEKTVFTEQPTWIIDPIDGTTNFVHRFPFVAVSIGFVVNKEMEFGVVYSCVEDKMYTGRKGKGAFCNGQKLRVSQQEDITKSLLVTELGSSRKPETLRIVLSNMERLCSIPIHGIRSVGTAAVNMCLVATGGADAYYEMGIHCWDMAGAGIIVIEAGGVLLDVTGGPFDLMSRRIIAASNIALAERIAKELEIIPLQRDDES
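CHO-M1, 2000 cells/well, cultured 16–30 h; cpd up to 46 uM; carbachol (50 uM solution, stimulation buffer w/ 50 mM LiCl, pH 7.4), 30 min 37C; IP-One TR-FRET, 10 min RT; Ex 320/Em 665, 620; Hill-fit AC50.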
PNC assembly inh – inhibitors of perinucleolar compartment assembly. 3.1% of 140,000 active. PC3M PTB-GFP, PNC prevalence imaging, 16 h; hits give low values. activity change (PNC), negative = inhibition, % at 10 µM;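 active = readout at or below -70, meaning at least 70% loss of cells showing the perinucleolar compartment, a nuclear body marking cancer cells; inconclusive = readout between -30 and a set limit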
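PC3M cells stably expressing PTB-GFP, 750–1000 cells/well, treated 16 h at 37 °C with compound (23 nl of library stock), in duplicate. After paraformaldehyde fixation and Hoechst stain, imaged at 20x; PNC prevalence scored by image analysis.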
HPGD inh – HPGD (human) dehydrogenase inhibition | P15428 | purified HPGD, NADH fluorescence kinetic, PGE2 substrate | Potency, µM, usual class: inhibitors | 4.3% of 150,000 active
Target sequence (P15428 whole entry, looked up): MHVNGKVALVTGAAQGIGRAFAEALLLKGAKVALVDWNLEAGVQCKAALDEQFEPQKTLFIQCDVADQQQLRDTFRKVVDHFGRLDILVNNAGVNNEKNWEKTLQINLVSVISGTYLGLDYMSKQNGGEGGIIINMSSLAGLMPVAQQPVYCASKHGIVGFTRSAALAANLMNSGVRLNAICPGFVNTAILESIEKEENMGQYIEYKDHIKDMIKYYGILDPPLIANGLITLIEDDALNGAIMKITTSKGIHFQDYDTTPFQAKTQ
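NADH formation kinetics: reaction with 30 uM PGE2 and 1 mM NAD+ (final), 20 nM enzyme, Tris-HCl pH 8 with Tween 20, after 15 min compound preincubation at room temperature. Fluorescence change, last versus first of five reads.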
IMPase Li cell – IMPase inhibition in cells with lithium potentiation; 0.35% of 210,000 active; CHO-M1 cells, IP1 TR-FRET (IP-One), carbachol + lithium; Potency, µM (highest dose often 59.4 µM), usual class: inhibitors; active = well fitted inhibition curve with a large enough effect; inconclusive = small, poorly fitted or top-dose-only effect; inactive = no such curve, though single readings can be large or run the other way;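 also: IP1 builds up when IMPase is blocked and the TR-FRET signal falls; nearly all actives have a fitted effect of over 50% in size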
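CHO cells stably expressing M1 receptor (2000/well) were cultured 16–30 h, then exposed to compounds with a small lithium addition for 30 min at 37C. IP1 was measured by TR-FRET competition; AC50 from Hill fits.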
Hits are given with their value; - = inactive; ? = inconclusive; . = no result given; [ ] = dose if it differs, or a comment. Unless noted, calls follow the shape of the dose curve; as a rule, active = well fitted inhibition curve with a large enough effect (not every such curve was filed as active); inconclusive = small, poorly fitted or top-dose-only effect, or another doubt; inactive = no such curve, though single readings can be large or run the other way.

SMILES | ALDH1A1 block | IMPase inh | PNC assembly inh | HPGD inh | IMPase Li cell
Cc1noc(C)c1-c1ccc2ncnc(NC3CCNCC3)c2c1 | ? | . | . | . | -
CC(=O)Nc1ccc2c(c1)ncn2C | 35µM | - | - | - | -
Cc1onc(-c2ccccc2)c1C(=O)NC(=S)NNC(=O)c1ccccc1O | - | . | -95 | - | -
CCCCC/C=C\CC(O)/C=C/c1cccc(CC(O)CCCCO)n1 (configuration not stated) | - | . | . | - | -
O=C(N/N=C/c1ccc(Cl)cc1Cl)c1n[nH]c2c1CCCC2 | - | . | -84 | - | -
O=C(/C=C/c1ccc(O)c(O)c1)O[C@@H]1C[C@@](O)(C(=O)O)C[C@H](O)[C@@H]1O | ? | - | . | - | -
O=C(CCCOc1ccc(Cl)cc1)N1CCCCC1 | - | - | - | 1.6µM | -
Cn1c(SCC(=O)NCc2cccs2)nnc1-c1cccs1 | - | - | - | - | -
COC(=O)C1=C(C(=O)OC)[C@@H]2N(C)c3ccccc3[C@@]23C[C@@H](C(=O)OC)N(S(=O)(=O)c2ccc([N+](=O)[O-])cc2)C3=N1 | -[13.5 µM] | . | . | - | -
O=C(CN1CCN(C(=O)c2ccco2)CC1)Nc1ccccc1-c1ccccc1 | 6.3µM | - | ? | - | -
Cc1ccc([N+](=O)[O-])cc1NC(=O)c1ccc(C(C)(C)C)cc1 | - | - | ? | 15.8µM | -
CCOc1ccccc1NC(=S)NC(=O)CCCOc1ccc(Cl)cc1Cl | 11µM | - | - | - | -
COc1cc(NC(=O)c2ccc(F)cc2)c(OC)cc1NC(=O)CN1CCOCC1 | - | . | . | . | -
Cn1cccc1/C=N/N1CCN(c2ccccc2)CC1 | 14µM | . | . | . | -
Cc1ccc(C(=O)Oc2csc(=S)n2C(=O)c2ccc(C)cc2)cc1 | 3.55µM | - | ? | 5.01µM | -
Cc1cc(C)c2c(CC(=O)NC(C)C)coc2c1 | - | . | . | . | -
O=C(O)Cc1cn(Cc2cccc(Cl)c2)c2ccccc12 | ? | . | . | . | -
C=CCNC(=O)/C(C#N)=C\c1cc(Cl)c(O)c(OCC)c1 | ? | - | - | - | -
C[C@H]1COC(=O)[C@H]2CCCN2C(=O)[C@@H](C)COC(=O)[C@H]2CCCN2C1=O | -[13.5 µM] | . | . | . | .
CCc1ccc(NC(=O)c2cc3c(C)nc4ccccc4c3o2)cc1 | ? | . | . | . | -
N#Cc1c(NC(=O)CCC(=O)O)ccc2ccccc12 | -[13.5 µM] | . | . | - | -
CSC(N)=NCCCC(N)C(=O)O (configuration not stated) | - | . | . | - | -
C=CCn1c(=S)[nH]c2sccc2c1=O | 32µM | . | . | . | -
Cc1ccc(/C=N/c2sc3c(c2C#N)CCC3)o1 | 10µM | - | - | 16µM | -
C/C(=N/NC(=O)c1sc(NS(=O)(=O)c2ccccc2)nc1C)c1ccccc1 | ? | - | ? | . | .
SMILES | ALDH1A1 block | IMPase inh | PNC assembly inh | HPGD inh | IMPase Li cell
C=C1c2cccc(O)c2C(O)=C2C(=O)[C@]3(O)C(O)=C(C(N)=O)C(=O)[C@@H](N(C)C)[C@@H]3[C@@H](O)[C@H]12 | - | . | . | . | -
C=CC1=C(C)C2=Cc3c(C=C)c(C)c4[n]3[Sn+2][n]3c(c(C)c(CCC(=O)O)c3=CC3=NC(=C4)C(C)=C3CCC(=O)O)=CC1=N2 | ? | - | . | - | -
COc1ccc(-c2nc3n(n2)C(c2ccccc2Cl)C(C(N)=O)=C(C)N3)cc1 (configuration not stated) | - | - | - | - | -
COc1cccc(-c2noc(CCC(=O)NCC3CCCO3)n2)c1 (configuration not stated) | - | . | . | . | -
O=C(CCl)N(c1ccccc1)c1ccccc1 | 0.045µM | . | . | . | -
O=C1c2ccccc2C(=O)C12OC2c1cccc2ccccc12 (configuration not stated) | 1µM | . | ? | ? | -
CCN1C(=O)/C(=C\C(=O)c2cccs2)c2cc(Br)ccc21 | 11µM | . | . | . | -
Cn1c(Cc2cccs2)nnc1SC/C=C/c1ccccc1 | - | - | -100 | - | -
COc1ccccc1CN1CCCC2(CCNCC2)C1 | - | . | . | - | -
COc1ccc(N2CCN(Cc3nnc(-c4cccc(Br)c4)o3)CC2)cc1 | . | - | . | . | .
Cc1noc(C)c1CSCC(=O)N1CCN(c2ccc([N+](=O)[O-])cc2)CC1 | 22µM | - | - | - | -
Cc1ccc(NC(=O)c2cc(C(C)(C)C)nn2Cc2ccccc2)cc1 | - | . | . | . | .
Cc1ccc(Cn2cc(/C=C(/C#N)C(=O)Nc3cccc(Cl)c3)c3ccccc32)cc1 | . | - | . | . | .
COC(=O)CSc1nnc([C@H](CC(C)C)NC(=O)OC(C)(C)C)o1 | - | - | - | - | -
CC(=O)Nc1sc(C)c(C)c1C(=O)OC(C)C | 22µM | . | ? | - | -
COc1cccc(NC(=O)CSc2nnc(-c3cccc(OC(C)C)c3)n2N)c1 | ? | - | - | . | .
COc1cc(C2NC(C(=O)O)CS2)ccc1OCc1ccccc1C#N (configuration not stated) | 8.9µM | - | - | - | -
Nc1c(-c2ccccc2Cl)cnn1-c1cccc([N+](=O)[O-])c1 | - | - | - | 14µM | -
Cc1ccc(/C=C2/C(=O)N(c3ccccc3)C(=S)N2C)o1 | 4µM | . | - | - | -
CCOC(=O)CCN1C(=O)[C@H]2[C@H]3[C@H](O)[C@H](O)C/C(=N/NC(=O)OCc4ccccc4)[C@@H]3CC[C@@H]2C1=O | -[13.5 µM] | . | . | . | .
CN(c1ccc(OCC(=O)OCC(=O)Nc2c(F)c(F)c(F)c(F)c2F)cc1)S(=O)(=O)c1ccc(F)cc1 | - | . | -107 | - | -
O=C(NCCSCc1c(F)cccc1Cl)c1ccco1 | 16µM | - | - | 5µM | -
CC(C)c1onc(C(=O)NCc2ccccc2)c1[N+](=O)[O-] | - | . | - | ? | -
COc1c(C=O)c(O)cc2c1C(=O)c1ccccc1C2=O | 3.55µM | . | . | . | -
O=C(NCCc1ccc(Cl)cc1)C1CCN(S(=O)(=O)N2CCCC2)CC1 | 3.2µM | - | - | - | -
SMILES | ALDH1A1 block | IMPase inh | PNC assembly inh | HPGD inh | IMPase Li cell
Cc1ccc(C(C(=O)NC(C)(C)C)N(Cc2ccccc2)C(=O)c2snc(C(N)=O)c2N)o1 (configuration not stated) | ? | . | . | . | -
CCNc1ncc2nc(-c3ccc(Cl)cc3)c(=O)n(-c3ccc(OC)cc3)c2n1 | ? | . | . | . | -
COc1ccccc1-c1nn2c(-c3ccco3)nnc2s1 | ? | - | - | ? | -
Cc1ccc(-n2nc(C)c3c2OC(N)=C(C#N)C3c2ccccc2F)cc1 (configuration not stated) | 4µM | - | - | - | -
Clc1ccc(CNc2ccccc2NCc2ccc(Cl)nc2)cn1 | - | . | . | . | -
COc1ccc(C2NC(=O)NC(O)(C(F)(F)F)C2C(=O)c2ccccc2)cc1OC (configuration not stated) | 32µM | - | - | - | -
COc1cc2c(cc1NC(=O)CN1CCN(S(=O)(=O)c3ccccc3F)CC1)oc1ccccc12 | ? | - | - | ? | 5.62µM
Cn1c(-c2nc(-c3ccccc3)cs2)nc2ccccc21 | ? | - | . | ? | -
CC1CCCCN1C(=O)c1cnn2c(C(F)(F)F)cc(-c3ccco3)nc12 (configuration not stated) | - | - | - | 7.08µM | -

From PubChem
